Screening results as filed in PubChem.
NALP1 inh: NALP1 inhibition; S. cerevisiae NALP1/ASC/caspase-1 growth, X-gal OD620, 72 h; inhibition, % at 10 µM; 0.61% of 280,000 active; AID 2071; in the data active = inhibition mostly above about 24%, no sharp cut-off; inactive = mostly below about 32%
tim10-1 inh: tim10-1 yeast growth inhibition; S. cerevisiae tim10-1 ts strain growth, BacTiter-Glo, 24 h; inhibition, % at 20 µM; 2.2% of 330,000 active;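 active = inhibition of at least 40%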;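 note: mutant grown at 25 °C; 0% = DMSO wells with yeast and 100% = wells holding no yeast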
NLRP3 yeast inh: blocks the NALP3 inflammasome reconstituted in yeast. inhibition, % at 10 µM. 0.39% of 330,000 active. Yeast reconstituted NLRP3/ASC/caspase-1, beta-gal luminescence, 24 h;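 active = inhibition of 50% or more; inactive = inhibition below 50%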;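 note: plate controls were induced DMSO wells for no effect and uninduced yeast grown without galactose for full effect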
SKKanGAS inh: blocks kanamycin growth of S. pyogenes SKKanGAS strain; BacTiter-Glo, 6 h; 1.3% of 300,000 active; AID 1662; inhibition, % at 7.5 µM;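 active = mean replicate score, as percent of positive control median, at least 50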;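 note: strain carries kanamycin resistance gene driven by streptokinase promoter and grows in 40 µg/ml kanamycin; loss of luminescence reflects streptokinase promoter inhibition or plain growth inhibition; 0% = median of DMSO wells and 100% = positive control at its reference dose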
TIM10 inh: inhibits growth of TIM10 yeast strain; S. cerevisiae TIM10 strain growth, BacTiter-Glo luminescence, 24 h; inhibition, % at 10 µM; 1.4% of 330,000 active; AID 463195;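 active = inhibition of 40% or more at the single tested concentration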;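 note: wild-type TIM10 isogenic control strain grown at permissive 25 °C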
tim23-1 inh: tim23-1 yeast growth inhibition | S. cerevisiae tim23-1 growth, BacTiter-Glo luminescence, 24 h | inhibition, % at 20 µM | 1.3% of 330,000 active | AID 463212;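 active = growth inhibition of the mutant yeast at or above 50%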;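 note: temperature-sensitive mutant grown at 25 °C; plate controls were DMSO-treated mutant yeast for no effect and medium wells lacking yeast for full effect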
Numbers without * were called inactive; nt = not tested or not shown. Rows were chosen to be rich in hits. Some 4.9% of all compounds tested hit in one or more screens of this group.

SMILES | NALP1 inh | tim10-1 inh | NLRP3 yeast inh | SKKanGAS inh | TIM10 inh | tim23-1 inh
O=C(Nc1nc2ccccc2n1Cc1ccccc1)c1ccco1 | 8 | -2 | 6 | 55* | -2 | 8
CC(=O)Oc1ccc(C2=NN(c3ccccc3)C(c3ccccc3)C2)cc1 (stereo unspecified) | 6 | 19 | 17 | 65* | 21 | 14
S=C(Nc1ccc(Oc2ccc(NC(=S)NC3CCCCC3)cc2)cc1)NC1CCCCC1 | 0 | 12 | 20 | 10 | 16 | 21
OC(COc1ccc(OCc2ccccc2)cc1)CN1CCOCC1 (stereo unspecified) | 39* | 4 | 22 | -7 | -5 | 17
CC1(C)Cc2nc3sc4c(NCCO)ncnc4c3cc2CS1 | 31* | 2 | 6 | 4 | 6 | 6
CCCCOc1ccc(C(=O)NCC(=O)N2CCN(Cc3ccc4c(c3)OCO4)CC2)cc1 | nt | 13 | 9 | 11 | 25 | 21
CC(=O)[C@H]1CC[C@H]2[C@@H]3CC=C4C[C@@H](O)CC[C@]4(C)[C@H]3CC[C@]12C | nt | 18 | 47 | nt | 4 | 15
O=C(NC(NC(=S)Nc1c(Cl)cc(Cl)cc1Cl)C(Cl)(Cl)Cl)OCc1ccccc1 (stereo unspecified) | 20 | -8 | 3 | 86* | -9 | -13
Nc1ccc(SCc2cccnc2)cc1 | 13 | 10 | 10 | 4 | -11 | 4
Cc1csc(NC(=O)C(CC(C)C)NS(=O)(=O)c2ccc3c(c2)oc(=O)n3C)n1 (stereo unspecified) | 46* | 3 | 19 | -3 | -1 | 9
O=Cc1cn[nH]c1-c1ccccc1 | -15 | 0 | 8 | -17 | 2 | 7
CCOC(=O)c1cccc(NS(=O)(=O)Cc2ccccc2)c1 | 44* | 6 | 10 | -1 | 2 | 12
COc1ccc(C(=O)Nn2c(SCC(=O)NCc3ccccc3)nc3ccccc3c2=O)cc1 | 38* | 20 | 1 | 3 | -13 | 6
O=C(COc1ccc(S(=O)(=O)N2CCOCC2)cc1)N1CCN(c2ccccc2)CC1 | 0 | 9 | 1 | -2 | 9 | 16
Cc1ccc(NC(=O)N2CCCC2)cc1Cl | 38* | 15 | 8 | -3 | 30 | 30
COC(=O)Cc1cc(C)cc2c(=O)cc(-c3ccoc3)oc12 | nt | 7 | 5 | 9 | 11 | 16
O=C(CN1CCN(S(=O)(=O)c2ccc(F)cc2)CC1)Nc1ccc2c(c1)OCCO2 | 2 | -2 | 15 | -2 | -11 | 6
Cc1ccc(C)c(NC(=S)NC(NC(=O)OCc2ccccc2)C(Cl)(Cl)Cl)c1 (stereo unspecified) | 8 | 17 | 2 | 14 | 5 | 9
CCCc1nc2oc3cc(OC)ccc3c(=O)c2c(=O)n1CCc1ccccc1 | -3 | 15 | 20 | 2 | 2 | 45
CCCC[C@@H]1CNC(=S)N1CC1CCCCC1 | nt | 24 | 36 | -3 | 20 | 32
COc1ccc(N(CC(=O)Nc2cc(OC)c(OC)cc2C(=O)O)S(=O)(=O)c2c(C)noc2C)cc1 | 13 | 19 | 1 | 8 | 7 | 9
COc1ccc(/C=C/c2ccc3c(Br)ccc(O)c3n2)cc1 | 17 | 7 | 8 | 85* | 16 | 3
CC(C)NCC(O)Cn1c2c(c3ccccc31)CCc1c-2cnn1-c1ccccc1 (stereo unspecified) | 22* | 20 | 21 | 4 | 10 | -17
CCOC(=O)c1ccc(NC(=O)C2CC(O)CN2S(=O)(=O)c2ccc(C)cc2)cc1 (stereo unspecified) | nt | -11 | 24 | nt | 5 | 2
Cc1cc(/C=C2/C(=N)N3C(=NC2=O)SN=C3S(C)(=O)=O)c(C)n1-c1ccccc1F | 13 | 23 | 12 | 56* | 25 | 11
SMILES | NALP1 inh | tim10-1 inh | NLRP3 yeast inh | SKKanGAS inh | TIM10 inh | tim23-1 inh
C/C=C/c1ccc(OCC(=O)O)c(OC)c1 | 5 | 14 | -16 | -6 | 11 | -2
COc1ccccc1N1N=C(c2ccc([N+](=O)[O-])cc2)CC1c1ccccc1 (stereo unspecified) | 11 | 9 | 24 | -7 | 2 | 23
CC(=O)Nc1cccc(C(=O)/C=C/c2ccc(C)cc2)c1 | 29 | 25 | 36 | -15 | 24 | 40
O=C(NCc1ccccn1)Nc1cccc(F)c1 | -3 | -18 | 16 | 25 | 9 | -10
CCC(C)[C@H](NC(=O)NCCCOC(C)C)C(=O)OC (stereo partly specified) | 11 | -1 | 12 | -6 | 18 | 11
Cc1ccc(Nc2nc3ccccc3c(=O)s2)cc1C | -8 | 14 | 22 | 3 | 29 | 17
O=C(Nc1ccc(F)cc1)c1ccc(S(=O)(=O)N2CCCC2)cc1 | 0 | 19 | 7 | -5 | -17 | 21
O=C(CN1CCc2ccccc2C1)Nc1ccccc1N1CCCCCC1 | 16 | 36 | 7 | 86* | 6 | 45
COc1cc(CNC(C)(C)CO)cc(Br)c1OCc1ccc(Cl)cc1Cl | 58* | 3 | 10 | 1 | 19 | 10
CCCn1c(NC(=O)c2ccccc2)nc2ccccc21 | 6 | 24 | 16 | 69* | 4 | 19
Cc1ccc(N/N=C(\C#N)C(N)=S)c(C)c1 | 44 | nt | nt | 60* | nt | nt
CCCOc1ccc(C(=O)NNC(=S)NC(=O)c2ccco2)cc1 | 0 | -7 | 26 | 104* | -39 | -54
NC(=S)N=Nc1ccc(NN=C(N)N)cc1 | 6 | 10 | 22 | 106* | 19 | -15
C/C(=N/OC(=O)c1ccc(F)cc1)c1ccc(C)cc1 | 12 | 0 | 21 | -7 | 4 | 0
Cc1cccc2sc(NNC(=O)c3cc(=O)c4ccccc4o3)nc12 | 10 | 6 | 17 | 85* | -13 | 25
COc1ccc(NC(=O)CSc2nc(SC)ns2)cc1 | -6 | -31 | 13 | 7 | -1 | -3
CCCOC(=O)c1ccc(Oc2cn[nH]c2-c2ccc(OC)cc2O)cc1 | -4 | -4 | 20 | 59* | 32 | -2
Cc1ccn2c(=O)c(C(=O)NC3CCCCC3C)c(O)nc2c1 (stereo unspecified) | nt | -26 | 18 | 6 | -62 | -18
C=C(C)COc1ccc(-c2nc(N)ncc2Oc2ccc(OC)cc2)c(O)c1 | 1 | 29 | 11 | 58* | 18 | 24
CN(C(=O)c1ccc(S(=O)(=O)N2CCCCC2)cc1)C1CCS(=O)(=O)C1 (stereo unspecified) | nt | -28 | -1 | 2 | -8 | -18
Cc1ccc(NC(=O)Nc2ncccc2C)cc1 | 11 | 0 | 43 | 2 | 11 | 12
O=S1(=O)N=C(Nc2ccc(N3CCOCC3)c(Cl)c2)c2ccccc21 | 16 | 2 | 8 | 50* | 14 | -11
COc1cc(CNCCO)cc(Cl)c1OCc1ccc(Cl)cc1Cl | 38* | -47 | 19 | 13 | -48 | -8
